Laboratory results published in PubChem BioAssay AID651718 (The Scripps Research Institute Molecular Screening Center, 2012).
In all, about 360,000 compounds went through this assay and about 2,700 (0.75%) were called active. Cut-off read from the data, not from the text of the source: active = inhibition above about 4.5%; inactive = the rest. Many of the other results were omitted from the sample, so actives are more common in it than they were.

What follows are compounds tested on Methionine sulfoxide reductase A (Bos taurus) (assay: inhibition of methionine sulfoxide reductase A – biochemical, absorbance, bovine, HTS, primary screen (AID 651718;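 note: 0% = vehicle wells with enzyme and 100% = reference inhibitor wells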)). Conditions: purified bovine MsrA, absorbance read-out; at 15.5 µM; stronger effect = higher value.
For `CC(=O)C1=C(O)C(=O)N(c2cccnc2)C1c1ccc([N+](=O)[O-])cc1` (configuration not stated), the inhibition was 3.72% (inactive). For `COc1ccc(-c2ccc(Nc3ccc(S(=O)(=O)N4CCCC4)cc3)nn2)cc1OC`, the inhibition was 5.88% (active). `Cc1ccc(Nc2cc(C)nc3c(C)ccc([N+](=O)[O-])c23)cc1` was tested, and the inhibition was -0.67% (inactive). With `O=C(N[C@H](Cc1ccccc1)C(=O)N1CCCN(Cc2cccs2)CC1)[C@H]1O[C@@H](n2ccc(=O)[nH]c2=O)[C@H](O)[C@@H]1O` the inhibition was 0.08% (inactive). For `CC(=O)N1N=C(c2ccncc2)OC1(Cc1ccccc1)Cc1ccccc1`, the inhibition was 11.8% (active). For `Cc1noc(C)c1COc1ccc2ccc(=O)oc2c1`, the inhibition was 1.22% (inactive). `COC(=O)Nc1nc2ccc(C(=O)C3CC3)cc2[nH]1` was tested, and the inhibition was 1.54% (inactive). `Clc1cc(-c2ccc(/C=N/n3cnnc3)o2)ccc1Br` was tested, and the inhibition was 0.91% (inactive). In the case of `O=C(Cc1ccccc1)Nc1cccc(C(=O)N/N=C/c2ccco2)c1`, the inhibition is reported as 2.33% (inactive). In the case of `CN1/C(=C\C=C2\N=C(c3ccc(F)cc3)OC2=O)C(C)(C)c2ccccc21`, the inhibition is reported as 0.34% (inactive). `COC(=O)[C@]12C[C@H](CC(=O)N3CCN(C(=O)C4CC4)CC3)C(=O)N(Cc3ccc4c(c3)OCO4)C1=C[C@H](C(C)(C)C)O[C@@H]2C` was tested, and the inhibition was -0.48% (inactive). For `COc1ccc(S(=O)(=O)Nc2ccc3c(c2)C(=O)N([C@H](C)CO)C[C@H](C)[C@@H](CN(C)C)OCCCC[C@H](C)O3)cc1`, the inhibition was 0.52% (inactive). With `COc1ccc2[nH]c(=O)c(CNc3ccc(C)c(C)c3)cc2c1` the inhibition was 1% (inactive). For `Cc1c(C=O)c2ccccn2c1C(=O)c1ccncc1`, the inhibition was 4.76% (active). With `CCc1c(-c2ccccc2OC)ncn1CCc1ccccc1OC` the inhibition was 0.48% (inactive). `COc1cc(/C=N/Nc2nn3cnnc3c3ccccc23)cc(OC)c1OC` was tested, and the inhibition was 5.31% (active). For `Cn1c(=NC(=O)c2cnccn2)sc2ccccc21`, the inhibition was 6.75% (active). `C/C(=N\NC(=O)COc1c(C)cccc1C)c1cccs1` was tested, and the inhibition was -0.04% (inactive). In the case of `C[N+](C)(C)CCOP(=O)([O-])OC[C@H](O)CO`, the inhibition is reported as 0.34% (inactive). With `Cc1cccc(-n2c(N)c(C(=O)N3CCN(C)CC3)sc2=S)c1` the inhibition was 2.37% (inactive). In the case of `CC(C)CNc1cccc2c1S(=O)(=O)N[C@H](CC(C)C)CO2`, the inhibition is reported as 2.13% (inactive). With `O=C(N/N=C\c1ccc(-c2ccc(Cl)c(Cl)c2)o1)C(=O)N1CCCC1` the inhibition was -0.58% (inactive). For `O=C(NNC(=S)NC(=O)c1cn(-c2ccccc2)nc1-c1ccccc1)c1ccncc1`, the inhibition was 2.54% (inactive). With `C[C@H]1CN([C@@H](C)CO)C(=O)CCCn2nncc2CO[C@@H]1CN(C)C(=O)Nc1ccc(N2CCN(C)CC2)cc1` the inhibition was -0.42% (inactive). `CN1CCNC(=O)C1CC(=O)NCCC1=CCCCC1` (configuration not stated) was tested, and the inhibition was 2.03% (inactive). `COC(=O)C1=C(C)N(Cc2ccccc2C(F)(F)F)C(=NCC2CC2)NC1c1cccc(Cl)c1` (configuration not stated) was tested, and the inhibition was -2.13% (inactive). With `CCN(CC)c1ccc(/C=N/NC(=O)CNC(=O)c2cccs2)cc1` the inhibition was 4.8% (active). With `Cc1ccc(C(=O)NC2CCCC(C)C2C)cc1S(=O)(=O)N1CCCCC1` (configuration not stated) the inhibition was -0.29% (inactive). With `CCOc1cc(/C=N/NC(=O)c2ccc(CSc3nncn3C)cc2)ccc1OCC(=O)N1CCOCC1` the inhibition was 4.92% (active). With `N#Cc1ccc(OCCCN2CCC(C(O)(c3ccccc3)c3ccccc3)CC2)c(F)c1` the inhibition was 2.13% (inactive). With `Cc1ccc(S(=O)(=O)NCCC(c2ccccc2)c2ccccc2)cc1C(=O)O` the inhibition was 0% (inactive). `N/C(=N\OS(=O)(=O)c1cccc([N+](=O)[O-])c1)c1ccncc1` was tested, and the inhibition was -0.51% (inactive). In the case of `CCOc1cc(/C=N/NC(=O)c2cccc(S(=O)(=O)N3CCOCC3)c2)ccc1OCC(=O)N(C)C`, the inhibition is reported as 4.25% (inactive). With `CCCCCCCCN1C(=O)[C@@H](CC(=O)NCc2ccccc2)C[C@@]2(C(=O)OC)C1=C[C@H](C(C)(C)C)O[C@@H]2C` the inhibition was 0.32% (inactive). For `O=C(C(=O)N1CCC(CNC(=O)c2cccnc2Cl)CC1)c1cccs1`, the inhibition was 0.64% (inactive). In the case of `C=CCN1C(=O)N(Cc2ccccc2)c2ccccc2S1(=O)=O`, the inhibition is reported as 3.26% (inactive). With `COC(=O)c1cc2c(c3c4ccccc4n(S(=O)(=O)c4cccc(C)c4)c13)C(=O)N(Cc1ccccc1)C2` the inhibition was 0.16% (inactive). In the case of `Cc1cc2c(C)nc(N/N=C/c3ccccc3)nc2o1`, the inhibition is reported as 3.05% (inactive). In the case of `O=C(N/N=C/c1ccc(Br)o1)c1cncc(Br)c1`, the inhibition is reported as 4.63% (active). For `Cc1cccc(CN2CCN(C3CN(Cc4cn(Cc5cc(C)cc(C)c5)nn4)S(=O)(=O)C3)CC2)c1` (configuration not stated), the inhibition was -0.09% (inactive). With `Cc1ccc(OCCCC(=O)Nc2ccc(N3CCOCC3)cc2)cc1` the inhibition was -1.28% (inactive). For `COc1cc(OC)cc(C(=O)NCCSCc2ccc(Cl)cc2)c1`, the inhibition was -2.11% (inactive). `Cc1cccc(-n2c(O)c(C=Nc3ccccc3N)c(=O)[nH]c2=O)c1` was tested, and the inhibition was 5.11% (active). For `C[C@H](CO)N1C[C@H](C)[C@@H](CN(C)C(=O)Nc2ccccc2F)OCc2cn(nn2)CCCC1=O`, the inhibition was -1.47% (inactive). With `CCN(CC)C(=O)c1sc(NC(=O)c2ccco2)c(C#N)c1C` the inhibition was 4.94% (active). For `Cn1nnnc1SCC(=O)Nc1sccc1C(N)=O`, the inhibition was 0.13% (inactive). `CCOC(=O)Cn1c2c(n(-c3ccc(F)cc3)c1=O)C=C(c1ccccc1)[C@@H](C)C(C(=O)N(C)C1CCCCC1)=C2` was tested, and the inhibition was -0.4% (inactive). For `O=C(N/N=C/c1cccc(OC(=O)c2ccc([N+](=O)[O-])cc2)c1)c1cccnc1`, the inhibition was -0.13% (inactive). For `CN(C)C(=O)N1CCN(C(=O)[C@@H](Cc2ccccc2)NC(=O)[C@H]2O[C@@H](n3ccc(N)nc3=O)[C@H](O)[C@@H]2O)CC1`, the inhibition was 0.17% (inactive). With `CCCCNC(=O)C(C)N(CCN(C)C)C(=O)CCCCCN1C(=O)NC(c2ccc(Cl)cc2)C(C(=O)OCc2ccccc2)=C1C` (configuration not stated) the inhibition was 1.77% (inactive). With `O=[N+]([O-])c1ccc(N=NNc2ccc([N+](=O)[O-])cc2)cc1` the inhibition was 0.99% (inactive). `CCOc1cc(/C=N/NC(=O)CN2CCCCC2)ccc1O` was tested, and the inhibition was 0.86% (inactive). In the case of `Cc1ccc(Nc2ccc(C(N)=O)cc2[N+](=O)[O-])cc1`, the inhibition is reported as 11.1% (active). For `CN(Cc1ccccc1)C(=O)[C@@H]1CCCN1C(=O)[C@@H]1CCCN1C(=O)c1c(F)cccc1F`, the inhibition was 1.12% (inactive). For `COc1ccc(OC)c(C2C3=C(N=c4s/c(=C\c5cccc(O)c5)c(=O)n42)c2ccccc2CC3)c1` (configuration not stated), the inhibition was 5.07% (active). For `Cc1ccccc1C(CC(=O)c1cccs1)C(C#N)C#N` (configuration not stated), the inhibition was 5.15% (active). For `CC(C)[C@H]1COCCS(=O)(=O)N1Cc1ccccc1-c1cccc2c1sc1ccccc12`, the inhibition was 1.34% (inactive). In the case of `CCCCCCCCN1C(=O)[C@@H](CC(=O)N2CCN(C(=O)OCC)CC2)C[C@@]2(C(=O)OC)C1=C[C@H](C1CCCC1)O[C@@H]2C`, the inhibition is reported as 0.48% (inactive). `Cc1ccc(Cl)cc1-c1ccc(/C=N/n2cnnc2)o1` was tested, and the inhibition was 4.94% (active). In the case of `O=C(OCc1cc2ccccc2[nH]c1=O)c1cccnc1`, the inhibition is reported as -0.22% (inactive). With `CCOc1cc(-c2noc(CCC(=O)N3CCOCC3)n2)ccc1OC` the inhibition was -1.14% (inactive). With `O=[N+]([O-])c1ccccc1Nc1ccc(O)cc1` the inhibition was 2.41% (inactive). In the case of `Cc1nnsc1C(=O)N/N=C/c1cccc(C(F)(F)F)c1`, the inhibition is reported as -1.17% (inactive). `CCn1ncc(Br)c1C(=O)Nc1cc(C)ccc1F` was tested, and the inhibition was 0.75% (inactive). With `Cc1ccc(N2C(=O)C3C4C=CC(CC4)C3C2=O)cc1Br` (configuration not stated) the inhibition was -0.75% (inactive). In the case of `C/C(=N\Nc1nc2ccccc2[nH]1)c1cccs1`, the inhibition is reported as 4.27% (inactive). `COc1cc(C2C(C(=O)c3sc(C)nc3C)=C(O)C(=O)N2CCN(C)C)cc(OC)c1OC` (configuration not stated) was tested, and the inhibition was 18.4% (active). For `N#Cc1ccc(S(=O)(=O)NCC(=O)OCC(=O)NCCc2ccccc2)cc1`, the inhibition was 0.77% (inactive). With `Cc1ccc(C)c(NC2=NCC(=O)N2c2ccc3c(c2)OCCO3)c1` the inhibition was 0% (inactive). With `Cc1ccc2nc(CN(C)C(=O)[C@@H](Cc3ccccc3)NC(=O)[C@H]3O[C@@H](n4ccc(=O)[nH]c4=O)[C@H](O)[C@@H]3O)[nH]c2c1` the inhibition was 0.5% (inactive). With `COC(=O)c1sccc1N/N=C(\C)c1ccc(F)c(Cl)c1` the inhibition was -0.14% (inactive). With `CC(=O)c1ccc(S(=O)(=O)N2CCN(c3nc4c(C)c(C)ccc4cc3C#N)CC2)cc1` the inhibition was 0.77% (inactive). With `CSc1nc(N(C)NC(=O)c2cccc(C)c2)c2ccccc2n1` the inhibition was 0.74% (inactive). With `CC1(C)OC(=O)C2=C(CC(CCc3ccccc3)OC2c2ccc(Cl)cc2)O1` (configuration not stated) the inhibition was 0.43% (inactive). In the case of `Cc1ccc(C(=O)N2CCCc3ccccc32)c(Cl)c1`, the inhibition is reported as -0.31% (inactive). With `O=C(NCc1ccccc1)[C@@H]1CCCN1C(=O)[C@@H](NS(=O)(=O)c1ccc(F)cc1F)C1CCCCC1` the inhibition was 0.41% (inactive). `O=[N+]([O-])c1ccccc1/C=N/n1c(COc2ccccc2)n[nH]c1=S` was tested, and the inhibition was 0.65% (inactive). In the case of `Clc1cccc(-c2nc3nc4ccccc4nc3n2Cc2ccco2)c1`, the inhibition is reported as 4.87% (active). In the case of `O=c1[nH][nH]c2c1[C@H](c1ccc(Cl)cc1)O[C@H](CCc1ccccc1)C2`, the inhibition is reported as -0.84% (inactive). In the case of `COc1ccc(S(=O)(=O)N(C)CC(=O)N2CCCC2)cc1Cl`, the inhibition is reported as -0.26% (inactive). In the case of `COC(=O)C1=C(C)N(Cc2cccc(C(F)(F)F)c2)C(=NCc2ccccc2)NC1c1ccc(Cl)cc1` (configuration not stated), the inhibition is reported as -1.08% (inactive). `CN1CCCc2nc(-c3ccccc3)ccc21` was tested, and the inhibition was -0.16% (inactive). With `Cc1ccc(C)c2[nH]c(=O)c(CN(Cc3cccnc3)C(=S)NCc3ccco3)cc12` the inhibition was 0.59% (inactive). In the case of `CCOC(OCC)c1ccc(/C=C\c2nccc(N)n2)cc1`, the inhibition is reported as 4.82% (active). For `Oc1ccc(/C=N/Nc2ccc(C(F)(F)F)cn2)cc1O`, the inhibition was 7.63% (active). In the case of `Cc1ccc(NNC(=O)c2cccs2)cc1Cl`, the inhibition is reported as -0.8% (inactive). `COc1ccc(C2=NS(=O)(=O)N(C)C(C(=O)N3CCCCC3)=C2)cc1` was tested, and the inhibition was 5.54% (active). `COC(=O)c1c(-c2ccc(OC)cc2)c2c(c3c4cc(OC)ccc4n(S(=O)(=O)c4ccc(F)cc4)c13)C(=O)N(C)C2` was tested, and the inhibition was 1.35% (inactive). `C=CCN=C1NC(c2cccc(C(F)(F)F)c2)C(C(=O)OC)=C(C)N1C` (configuration not stated) was tested, and the inhibition was -0.08% (inactive). In the case of `C/C(=N\NC(=S)NC1CCCCC1)c1ccc(C)o1`, the inhibition is reported as 2.23% (inactive). `COc1ccccc1CNS(=O)(=O)c1cc2c3c(c1)CCC(=O)N3CCC2` was tested, and the inhibition was 0.88% (inactive). With `COc1cccc2[nH]c(C(=O)NCCc3ccccc3)cc12` the inhibition was -0.25% (inactive).
